Test results reported in PubChem BioAssay.

assay: probe aLefty1 binding on compound microarray – biochemical, small-molecule microarray, 635/667 nm fluorescence, primary screen (AID 1153); details: higher = more signal;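 also: score merges spot fluorescence with signal-to-noise ratio from the scanned slide images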

| Compound | composite z-score |
| --- | --- |
| N#Cc1ccc(NN2C(C(O)c3c(F)cccc3Cl)C=CC3C(=O)N(c4ccccc4)C(=O)C32)cc1 (centres undefined) | 0.192 |
| [N-]=[N+]=Nc1ccccc1[C@H]1OC(c2ccc(OCCCO)cc2)=N[C@@]1(Cc1ccccc1)C(=O)O | 0.346 |
| O=C1NCC(=O)N2[C@@H]1C[C@@H](C(=O)O)[C@H]2c1cccc(OCCO)c1 | 3.14 |
| COc1ccc(CCN2C(=O)[C@@]3(Cc4ccccc42)c2ccccc2C(=O)N(Cc2ccccc2C(F)(F)F)[C@H]3c2ccc(CO)cc2)cc1 | -0.201 |
| CN(C)C(=O)[C@]1(Cc2ccccc2CN=[N+]=[N-])N=C(c2ccc(OCCCO)cc2)O[C@@H]1c1ccccc1CN=[N+]=[N-] | 0.425 |
| CC(C)C[C@@H]1NC(=O)[C@H]2C[C@@H](C(=O)NCCCCCCN)[C@@H](c3ccc(O)cc3)N2C1=O | 0.51 |
| C=C(CCCC)/C(=C/C[C@@H](OC(C)=O)c1ccccc1OCCO)c1cnc2ccccc2c1 | 0.082 |
| COC(=O)[C@@]1(Cc2ccccc2)[C@H]2c3cc(C(=O)N4CCCC4)n(Cc4cccc5ccccc45)c3C[C@H]2CN1C(=O)c1ccccc1 | 1.71 |
| [N-]=[N+]=NCc1ccccc1[C@@H]1OC(c2ccc(OCCCO)cc2)=N[C@]1(CCS(=O)(=O)c1ccccc1)C(=O)NCc1ccccc1 | 1.43 |
| O=C1C[C@]2(c3ccc([N+](=O)[O-])cc3)C(=O)N(CCN3CCOCC3)c3cc(CO)ccc3[C@H]2N1C1CCCCC1 | -0.0108 |
| O=C1O[C@@H](c2ccccc2)[C@@H](c2ccccc2)N2[C@@H](c3ccc(OCCO)cc3)[C@]3(C(=O)Nc4ccccc43)[C@@H](C(=O)NC[C@H](O)c3ccccc3)[C@H]12 | -0.0491 |
| Cc1ccc(C(C)CC(O)C2C=CC3C(=O)N(c4ccccc4)C(=O)C3N2Nc2ccc([N+](=O)[O-])cc2)o1 (centres undefined) | 0.218 |
| CC(C)C[C@@H]1NC(=O)[C@@H]2C[C@H](C(=O)NCCCCCN)[C@H](c3cccc(OCCO)c3)N2C1=O | 0.427 |
| C=C(CCCC)C(=O)CC[C@@H](OC(=O)c1cccnc1)c1ccc(CO)o1 | -0.289 |
| COc1ccc(C(O)C2C=CC3C(=O)N(c4ccccc4)C(=O)C3N2Nc2ccc(C(C)C)cc2)cc1OCc1ccccc1 (centres undefined) | 0.129 |
| CC(C)[C@@H](CO)NC(=O)[C@H]1[C@@H](c2ccccc2)N(c2ccccc2)O[C@@H]1C | -0.151 |
| O=C1c2ccccc2[C@](Cc2ccccc2I)(C(=O)NC2CC2)[C@H](c2ccc(CO)cc2)N1C1CCCCC1 | 0.166 |
| CC1CC/C=C\[C@H]2OC34C=CCN(Cn5nnc6ccccc65)C(=O)[C@H]3N(C(CO)C(C)C)C(=O)[C@@H]4C2C(=O)O1 (some centres undefined) | 0.0956 |
| C=CCOC(=O)[C@H]1[C@@H]2C(=O)O[C@@H](c3ccccc3)[C@@H](c3ccccc3)N2[C@@H](c2ccc(OCCOC(=O)[C@H]3C[C@H]4C(=O)N[C@@H](CC(C)C)C(=O)N4[C@H]3c3ccc(O)cc3)cc2)[C@]12C(=O)Nc1ccc(I)cc12 | 0.0839 |
| COCCOC(=O)N1C(=O)[C@@]2(c3cc(C#CC4=CCCCC4)ccc31)[C@H](c1ccc(O)cc1)N1[C@H](c3ccccc3)[C@H](c3ccccc3)OC(=O)[C@H]1[C@@H]2C(N)=O | -0.523 |
| CN(C)CCCNC(=O)[C@@]1(c2ccc([N+](=O)[O-])cc2)CC(=O)N(C2CCCCC2)[C@@H]1c1ccc(CO)cc1I | 0.0824 |
| COCCOC(=O)N1C(=O)[C@@]2(c3cc(C#CCCO)ccc31)[C@H](C(=O)N1CCc3cc(OC)c(OC)cc3C1)[C@H]1C(=O)O[C@H](c3ccccc3)[C@H](c3ccccc3)N1[C@@H]2c1ccc(O)cc1 | 0.88 |
| CCCC[C@@H]1C[C@H]1[C@@H](NC(=O)c1ccco1)c1ccc(C(=O)OC)cc1 | -0.214 |
| CCCCCN1CC=CC23O[C@@H]4/C=C\CCCOC(=O)C4[C@H]2C(=O)N(CCCO)[C@@H]3C1=O (some centres undefined) | -0.353 |
